According to the supplement of paper PMC10338343:
± gives the standard deviation.

Each sequence was assayed on MILI (PIWIL2) piRISC loaded with L1MC piRNA (26 nt) (assay: pre-steady-state target cleavage rate (min^-1); guide: L1MC piRNA 5'p-UAACUAAAUACUAUGCAAGCUGUAGG; MIWI and MILI are mouse PIWI proteins and EfPiwi is from a freshwater sponge; tags in brackets are library labels; higher = faster piRNA-guided slicing of the target). Conditions: auxiliary factor: 500 nM mouse GTSF1.
Method in brief: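 For Cleave-'n-Seq, a transcribed, DNA-blocked target RNA library […] met 1 nM active affinity-purified piRISC with one synthetic guide at 33 °C for 0–8 or 0–960 min in HEPES–potassium acetate buffer, with or without 500 nM GTSF1 partner protein. Uncleaved targets were sequenced and normalised to depth and weakly complementary targets, with three trials pooled and k3 capped at 0.0001 min^-1. A burst-and-steady-state fit supplied the pre-steady-state cleavage rate.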
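Note: 1 nM active piRISC with 0.1 nM target library at 33 °C single turnover.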

| Sequence | pre-steady-state target cleavage rate |
| --- | --- |
| UCCUGGUACAGCUUGCAUAGUAUUUACAUA | 0.0411 ± 0.014 |
| UCCUGGAUGAGCUUGCAUACUAAUUAGUUA | 0.0128 ± 0.0042 |
| UCCUGGAUGAGGUUGCAUAGAAUUUAGUUA | 0.00935 ± 0.0046 |
| UCCUGGUACACGUUGCAUAGUAUUUAGAAA | 0.0229 ± 0.011 |
| UCCUGGAUGUCGAUGACAUAGUAUUUAGUUA | 0.015 ± 0.0059 |
| UCCUCCUACAGCUUGCAAAGUAUUUACAAA | 0.0935 ± 0.021 |
| UCCUGGUACAGCUUGCAUAGUAAUUAGAAA | 0.0664 ± 0.018 |
| UCCUGGAUCACCUUGCAUAGUUUUUAGUUA | 0.016 ± 0.0061 |
| UCCUGGAUGUGCUUGCAUAGUAUAUAGAUA | 0.00547 ± 0.0037 |
| UCCUGGAUCAGCUACCAUAGUAUUUAGUAA | 0.127 ± 0.012 |

Same assay, conditions: auxiliary factor: none (no GTSF1)

| Sequence | pre-steady-state target cleavage rate |
| --- | --- |
| UCCUGGAUGUCGAACGUAAGUAUUUUGUUA | < 0.0001 |
| UCCUGGAUGUCGAACGUUAGCAUUUAGUUA | < 0.0001 |
| UCCUGGAUGUCGAACCAUAGUUUUUAGUAA | < 0.0001 |
| UCCUGGAUGAGCUUGCAUACAUUUUAGUUA | 0.00358 ± 0.0026 |
| UCCUGGAUGUCGAACGAUAGUAUUUAGAUA | < 0.0001 |
| UCCUGGAUGUCGAACCAAGUAUUUAGUUA | < 0.0001 |
